Source: PubChem
Compounds with a hit are over-represented: about 4.6% of the library has one in this group of screens.
D1 potentiator: enhances dopamine response at the human D1 receptor; 0.036% of 360,000 active; potentiation, % at 10 µM; HEK293 TREx D1 cells, calcium flux, dopamine EC20 potentiation; P21728; in the data active = potentiation above about 30%; also: 0% is about no effect
Target sequence (P21728 whole entry, looked up): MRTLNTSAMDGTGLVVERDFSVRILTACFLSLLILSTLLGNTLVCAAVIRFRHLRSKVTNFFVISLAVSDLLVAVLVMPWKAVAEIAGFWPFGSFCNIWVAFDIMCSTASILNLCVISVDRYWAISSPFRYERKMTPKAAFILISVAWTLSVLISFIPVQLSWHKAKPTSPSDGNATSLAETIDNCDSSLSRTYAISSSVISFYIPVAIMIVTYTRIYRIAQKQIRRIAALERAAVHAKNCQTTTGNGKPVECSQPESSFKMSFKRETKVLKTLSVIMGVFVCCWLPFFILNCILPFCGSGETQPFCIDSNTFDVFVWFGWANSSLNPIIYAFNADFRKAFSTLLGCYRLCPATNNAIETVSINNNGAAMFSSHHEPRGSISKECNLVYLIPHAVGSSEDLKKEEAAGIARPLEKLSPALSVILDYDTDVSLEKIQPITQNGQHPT
D1 antagonist: human D1 dopamine receptor antagonism; HEK293 TREx D1 cells, calcium flux, dopamine EC80; stronger effect = lower value; 3.2% of 360,000 active; activity change, negative = inhibition, % at 10 µM; in the data active = activity change below about -30%; also: % is scaled to controls: 0 for no effect and ±100 for the full control effect
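Tetracycline-induced HEK293 Trex D1 cells, force-coupled to calcium, dye-loaded; compounds added and read 180 s, then EC80 dopamine added and calcium flux tracked kinetically another 180 s.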
TRHR ag: agonists of human TRH receptor; AID 493084; TRHR cells, calcium flux fluo-8, FDSS agonist mode; 0.18% of 360,000 active; activation, % at 2 µM; also: 0% is about no effect
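TRHR-expressing cells, plated overnight in medium with 10% serum, were loaded with fluo-8 calcium dye at room temperature. After a 10 s baseline, library compound was pin-added and calcium release was recorded kinetically (ex 480/em 530) as agonist response.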
TRHR enhancer: allosterically enhances the human TRH receptor; enhancement, % at 2 µM; 0.66% of 360,000 active; P34981; TRHR cells, fluo-8 calcium fluorescence, EC20 TRH enhancement; in the data active = enhancement above about 30%; also: 0% is about no effect
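Enhancer read-out: after compound pinning and an initial kinetic agonist-mode read, an EC20 of TRH (10 nM final) was injected and fluo-8 calcium signal (Ex 480/Em 530) followed at 1 s/cycle for 100 cycles in TRHR-expressing cells.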
D1 ag: human D1 receptor agonism | activation, % at 2 µM | 1% of 360,000 active | P21728 | HEK293 T-REx D1 cells, calcium flux, agonist mode; also: 0% is about no effect
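Inducible HEK293 T-REx D1 cells, force-coupled to calcium signalling, were plated at 4000 cells/well with tetracycline and held overnight at 30 C. After no-wash calcium dye loading, compound-evoked calcium rise over 180 s flagged agonists.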
An asterisk follows results filed as active; · = no result shown; ! = not active in a repeat. Rule as the data show it, unless noted: active = activation above about 30%; inactive = the rest.

SMILES	D1 potentiator	D1 antagonist	TRHR ag	TRHR enhancer	D1 ag
COc1ccc2[nH]c(C(=O)N3CCNCC3)cc2c1OC	-4.4	-41.3*	-0.4	5.0	2.2
Cc1ccc(C)c(CN2C(=O)CSc3ccc(C(=O)NCc4ccc(F)cc4)cc32)c1	-0.2	18.4	-0.2	-1.0	-0.2
O=C(CNC(=O)c1ccccc1)N/N=C/c1ccccc1Cl	31.8*	-3.3	-0.3	-5.6	0.2
CCn1ncc(Cl)c1C(=O)NC(=S)Nc1ccccc1Br	-2.7	-9.8	12.4	2.1	6.1
COc1ccc(N2CCN(C(=O)CCS(=O)(=O)c3cc(Br)cc4c3N(C(=O)C3CC3)CC4)CC2)cc1	-1.2	-3.8	-0.7	-2.6	-0.4
COc1ccc(NC(=S)NC(=O)/C=C/c2ccccc2)cc1	9.4	6.2	-0.1	-3.5	0.8
O=C(Cn1cnc2c(nnn2Cc2ccc(F)cc2)c1=O)OCc1ccccc1	-2.7	1.7	-0.5	-0.2	0.3
CCOC(=O)c1ccc(S(=O)(=O)NCCN(CC)CC)cc1	6.8	-21.1	0.4	0.6	12.3
Cc1c(NC(=O)c2cc(-c3ccc(Cl)cc3)on2)c(=O)n(-c2ccccc2)n1C	-10.0	-7.9	-0.8	30.4*!	2.0
CCCCCOC(=O)NCC(O)c1ccccc1 (stereo unspecified)	-2.9	-33.5*	-0.3	-1.2	6.8
Cc1ccc(CSC2=Nc3ccccc3C3=NC(CCC(=O)NC4CCCCC4)C(=O)N23)cc1 (stereo unspecified)	-3.5	4.0	-0.5	-0.6	2.5
CC(=O)Nc1ccc(S(=O)(=O)N2CCN(c3ccc([N+](=O)[O-])cc3)CC2)cc1	-5.3	-35.2*	1.3	-7.1	5.0
O=C(O)c1ccc(Cl)c(NCc2cccs2)c1	-2.4	4.8	0.1	31.9*	0.3
O=C(CNC(=O)c1ccccc1)N/N=C/c1cccs1	1.5	9.3	0.1	-0.2	0.2
Cc1ccc(Nc2nc(NCc3ccco3)c3ccccc3n2)cc1	-16.7	-66.3*	2.3	3.7	47.3*
CCn1nc([N+](=O)[O-])c(C(C#N)c2nc3cc(C(F)(F)F)ccc3s2)c(Cl)c1=O (stereo unspecified)	4.8	-38.0*	-0.6	13.3	3.5
Cn1nccc1C(=O)NCc1ccc2c(c1)CCN2C(=O)c1ccc(F)cc1	-4.0	-25.2	-0.1	-1.6	13.1
CCN1C(=O)C(Cc2nc3ccccc3c(=O)n2-c2ccccc2)c2ccccc21 (stereo unspecified)	-1.5	-53.9*	-0.4	5.6	1.9
O=C(NCCc1nc2ccccc2n1Cc1ccccc1F)c1ccc(F)cc1	-4.3	-35.8*	-0.3	-9.3	9.6
O=C(Nc1ccc(C(=O)c2ccccc2)cc1)c1ccccc1	-16.3	9.1	1.2	-6.3	7.8
Cc1ccccc1-c1noc(-c2ccccc2C(=O)NCc2ccco2)n1	-4.3	1.2	-0.2	4.1	12.2
OC1CCN(Cc2cn(Cc3ccccc3)nc2-c2cc3ccccc3o2)CC1	-6.3	-31.0*	5.3	5.8	25.3
COc1cc(OC)c(OC)cc1/C=C/c1nc2cc3ccccc3cc2c(=O)n1-c1ccc(F)cc1F	2.0	10.0	9.5	-2.2	42.0*
Nc1c(C(=O)c2ccc3c(c2)OCO3)sc(Nc2ccccc2F)c1S(=O)(=O)c1ccccc1	-1.0	3.6	1.1	-2.4	21.3
CCOC(=O)C1=C(c2ccccc2)N=c2s/c(=C\c3cc(OC)c(OC)c(OC)c3)c(=O)n2C1c1cccs1 (stereo unspecified)	-4.0	-1.4	0.5	-4.2	240.2*
CC(=O)c1cccc(NC(=O)CCn2nc(C)c(S(=O)(=O)N(C)C)c2C)c1	-1.0	-47.1*	0.5	3.1	0.3
COc1c(-c2ccc(O)cc2)oc2cc(O)cc(O)c2c1=O	-7.0	-2.7	-0.8	2.2	0.4
Cc1cccc(C)c1NC(=O)CN(C)C(C)C(=O)NCC(=O)Nc1ccc(F)c(F)c1F (stereo unspecified)	2.6	11.6	-0.2	-6.3	-1.3
COc1cc2ccnc(Cc3cccc(OC)c3OC)c2cc1OC	-1.1	-44.4*	1.2	11.7	12.5
O=C(NC[C@@H]1CCCO1)c1cccc2c1C(=O)c1ccc(Cl)cc1S2(=O)=O	0.1	·	0.1	2.4	-2.8
